An excerpt weighted towards active compounds, which were near 4% of everything screened.
KKLEB cytotox: CF airway cell cytotoxicity counter-screen. KKLEB CF airway cells viability, ATPlite luminescence, overnight; stronger effect = lower value; cells stimulated with P. aeruginosa culture filtrate. activity change (cytotoxicity), % at 5 µM. 360,000 compounds, 0.36% hits. AID 602141;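 active = corrected activity change at or below -50% at 5 µM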
TWEAK-Fn14 inh: TWEAK-Fn14 signaling inhibition; TWEAK-stimulated Fn14 reporter cells, luciferase luminescence, 8 h; inhibition, % at 10 µM; 360,000 compounds, 2% hits; in the data active = inhibition above about 50%
TROY NFkB inh: blocks TROY-dependent signaling in reporter cells; inhibition, % at 10 µM; 360,000 compounds, 0.98% hits; AID 1347056; Q293 LMP1-TROYcd NF-kB luciferase reporter, 4 h;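 active = compounds whose plate-normalised and pattern-corrected inhibition of the luciferase reporter signal at the single screening dose is 50% or more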
CF NFkB inh: inhibitors of cystic fibrosis induced NF-kB. AID 588850. inhibition, % at 5 µM. KKLEB NF-kB-GFP reporter, PAF-induced, GFP fluorescence overnight. 360,000 compounds, 0.86% hits;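 active = at least 50% inhibition at 5 µM, scaled per plate between neutral and stimulator controls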;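 note: PAF is a Pseudomonas aeruginosa culture filtrate used as stimulus; plate controls were PAF-stimulated DMSO wells for no effect and unstimulated DMSO wells for full effect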
HIF-2a inh: inhibitors of HIF-2a | 786-0 RCC cells HIF-2a reporter, luciferase luminescence, overnight | inhibition, % at 18.8 µM | 360,000 compounds, 0.72% hits | AID 624352;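 active = inhibition of the luminescence signal of 40% or more relative to plate controls, in a single-dose primary screen at 18.75 µM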
Peg3 promoter: Peg3 promoter activity inhibition; inhibition, % at 20 µM; AID 588405; 360,000 compounds, 1.7% hits; HeLa PEG-Prom luciferase reporter, luminescence, overnight;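 active = inhibition of at least 50% at 20 µM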
Mdm2-MdmX confirm: confirmation of inhibitors of human Mdm2/MdmX interaction, set 2; shares compounds with HIF-2a inh; SaOS-2 split-luciferase Mdm2/MdmX complementation, luminescence; inhibition, % at 8 µM; 740 compounds, 99% hits; AID 504601;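 active = mean inhibition of the luminescence signal across two replicates at or above 26 percent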
Target sequence (O15151 whole entry, looked up): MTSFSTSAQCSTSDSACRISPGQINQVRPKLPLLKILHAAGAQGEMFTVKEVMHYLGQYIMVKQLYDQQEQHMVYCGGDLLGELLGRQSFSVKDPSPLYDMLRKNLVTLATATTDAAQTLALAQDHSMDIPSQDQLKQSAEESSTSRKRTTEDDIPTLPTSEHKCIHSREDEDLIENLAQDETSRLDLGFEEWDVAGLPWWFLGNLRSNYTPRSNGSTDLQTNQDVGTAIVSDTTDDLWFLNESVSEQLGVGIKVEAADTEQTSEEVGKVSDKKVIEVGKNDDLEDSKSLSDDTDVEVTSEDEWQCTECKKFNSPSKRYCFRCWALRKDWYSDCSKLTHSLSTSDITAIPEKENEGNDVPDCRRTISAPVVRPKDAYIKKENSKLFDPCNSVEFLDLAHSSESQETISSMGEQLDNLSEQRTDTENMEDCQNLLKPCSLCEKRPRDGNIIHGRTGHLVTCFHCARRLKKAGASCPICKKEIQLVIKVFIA
Target sequence (Q00987 whole entry, looked up): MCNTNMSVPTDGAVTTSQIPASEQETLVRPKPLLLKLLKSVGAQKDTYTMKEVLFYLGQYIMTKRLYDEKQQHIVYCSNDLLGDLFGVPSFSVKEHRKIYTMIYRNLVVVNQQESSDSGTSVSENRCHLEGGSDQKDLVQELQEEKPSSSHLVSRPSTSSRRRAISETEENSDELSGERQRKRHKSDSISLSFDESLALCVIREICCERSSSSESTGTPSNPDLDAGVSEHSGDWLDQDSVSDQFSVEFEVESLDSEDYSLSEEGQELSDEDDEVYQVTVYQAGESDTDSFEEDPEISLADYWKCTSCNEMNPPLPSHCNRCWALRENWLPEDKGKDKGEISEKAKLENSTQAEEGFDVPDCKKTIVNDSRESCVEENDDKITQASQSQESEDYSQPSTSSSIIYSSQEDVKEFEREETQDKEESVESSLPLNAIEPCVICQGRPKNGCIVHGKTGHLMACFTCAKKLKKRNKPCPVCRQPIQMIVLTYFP
HIF-2a conf: confirmation of HIF-2a inhibitors | inhibition, % at 18.8 µM | 786-0 RCC cells, HIF-2a luciferase reporter luminescence, overnight | shares compounds with HIF-2a inh | 1,800 compounds, 56% hits;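 active = mean inhibition across four replicates of at least 40 percent at the single tested concentration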
HIF-1a counter: HIF-1a inhibition counter-screen for HIF-2a hits | 1,800 compounds, 72% hits | MiaPaCa-2 HIF-1a luciferase reporter, desferoxamine, overnight | AID 651589 | shares compounds with HIF-2a inh | inhibition, % at 18.8 µM;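 active = mean inhibition of the reporter signal across four replicates at the single tested dose of 50% or more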
Starred values were filed as active, the others as inactive; · = not tested or not shown.

SMILES	KKLEB cytotox	TWEAK-Fn14 inh	TROY NFkB inh	CF NFkB inh	HIF-2a inh	Peg3 promoter	HIF-2a conf	HIF-1a counter	others
O=C(CN(Cc1ccccc1)C(=O)CCl)c1cccc(Br)c1	-67*	66*	5	61*	31	11	·	·	Mdm2-MdmX confirm=103*
Cn1nc(C(C)(C)C)cc1C(=O)N1CCCCC1c1cc(C(=O)Nc2ccccc2)no1 (centres undefined)	-10	18	-7	18	7	12	·	·
COc1ccc(OC)c(C(=O)/C=C/c2ccccc2C(F)(F)F)c1	-14	59*	7	-4	74*	102*	26	105*
COc1ccc(-c2cnc3c(NC=O)cc(-c4cccc(NS(C)(=O)=O)c4)cn23)cc1OC	-62*	25	16	93*	51*	69*	79*	-9
O=S1(=O)N[C@@H](Cc2ccccc2)COc2cc(N3CC[C@H](O)C3)ccc21	·	14	8	·	-4	·	·	·
O=C(NC1CCCCC1)C(c1cccnc1)N(C(=O)CCl)c1ccccc1Cl (centres undefined)	-8	62*	2	10	30	30	·	·	Mdm2-MdmX confirm=103*
Cc1ccc(C(=O)Nc2c(C)n(C)n(-c3ccccc3)c2=O)cc1	13	0	8	-6	22	7	·	·
COc1ccc(-c2ccc(C(=O)C3CC3)cc2)cc1	-3	3	-59	-13	-293	-263	·	·
COc1ccc(C(=O)COc2ccc(C(C)=O)cc2OC)cc1OC	2	1	-10	4	4	0	·	·
Cc1ccc(N=c2c([N+](=O)[O-])nn(-c3ccc4c(c3)OCCO4)n2O)cc1F	8	100*	91*	-15	70*	33	84*	94*
COc1ccc2c(c1)c1ccc3c(c1n2C)C(=O)C=CC3=O	-4	3	30	-1	78*	104*	·	·	Mdm2-MdmX confirm=102*
O=S(=O)(Nc1ccc(S(=O)(=O)N2CCCC2)cc1)c1ccccc1Br	4	-12	3	2	-2	0	·	·
Cc1ccc(NC2=C(NC(=O)c3ccccc3)C(=O)c3ccccc3C2=O)cc1Cl	4	-1	12	5	-24	15	·	·
CC1(C)S[C@@H]2[C@H](NC(=O)C(NC(=O)N3CCNC3=O)c3ccccc3)C(=O)N2[C@H]1C(=O)O (some centres undefined)	-2	1	6	3	22	5	·	·
O=C(CSc1nnc(-c2ccncc2)n1Cc1ccco1)Nc1ccccc1Cl	-17	12	3	16	10	13	·	·
Cc1nn(-c2ccccc2)c(C)c1NS(=O)(=O)c1ccccc1	6	5	3	3	41*	16	34	14
COC(=O)[C@@]1(C)[C@H]2C(=O)N(Cc3ccccc3)C(=O)[C@H]2[C@H]2CN=C(SCc3ccc(Cl)cc3)N21	1	6	13	14	11	11	·	·	Mdm2-MdmX confirm=103*
CC(=O)N(Cc1c(C)nn(-c2ccccc2)c1Cl)c1ccc(Cl)cc1	-10	5	6	18	29	22	·	·
O=[N+]([O-])c1cc(S(=O)(=O)C(F)(F)F)ccc1Sc1nc2ccccc2[nH]1	-24	42	24	50*	93*	104*	69*	106*
COc1cc(NC(=O)OCc2ccccc2)c2ncccc2c1	-12	6	-27	-2	-14	1	·	·
CC1CCc2nc(NC(=O)Cc3cccs3)sc2C1 (centres undefined)	-8	-23	-46	17	-290	-352	·	·
Cc1ccc(NC(=O)C2=C(c3ccccc3)S(=O)(=O)CCS2(=O)=O)cc1	-72*	88*	74*	96*	81*	109*	81*	102*	Mdm2-MdmX confirm=103*
COC(=O)c1cn(-c2ccccc2)nc1-c1ccc(OC)cc1	4	-3	6	2	-8	12	·	·
Nc1cc(=O)[nH]c(SCC(=O)N2N=C(c3ccc(Cl)cc3)CC2c2ccco2)n1 (centres undefined)	6	1	-27	5	-37	-25	·	·

From PubChem BioAssay
